Each structure is given as a SMILES string. Among all 39,000 compounds or so, about 3,300 (8.5%) were called active. This excerpt belongs to a sample that is enriched for actives.

The experiment concerns HepG2. As to the kind of experiment: cytotoxicity call (relative viability < 0.9). As to conditions: 10 µM.
As to `CC(=O)Oc1cccc(O)c1`, the cytotoxicity call was “inactive”.

With `Cc1noc(C)c1NC(=O)N(C)C[C@H]1Oc2c(NC(=O)C3CCOCC3)cccc2C(=O)N([C@@H](C)CO)C[C@@H]1C`, the cytotoxicity call was “inactive”.

In the case of `C[C@H](CO)N1C[C@H](C)[C@@H](CN(C)Cc2ccc(Cl)c(Cl)c2)OCCCC[C@H](C)Oc2ccc(NC(=O)CCC(F)(F)F)cc2C1=O`, the cytotoxicity call was “inactive”.

Regarding `CC(C)N1C[C@H](C)[C@@H](CN(C)Cc2ccc(Cl)c(Cl)c2)Oc2c(cccc2-c2nnc(-c3ccncc3)o2)C1=O`, the cytotoxicity call was “inactive”.

With `C[C@H]1CN([C@@H](C)CO)C(=O)c2cccc(NS(=O)(=O)c3cccs3)c2O[C@H]1CN(C)Cc1ccc(Oc2ccccc2)cc1`, the cytotoxicity call was “inactive”.

Take `Cn1cnc(CCNC(=O)C[C@H]2CC[C@@H]3[C@H](COC[C@@H](O)CN3C(=O)Nc3ccc(Cl)cc3)O2)c1`: the cytotoxicity call was “inactive”.

Turning to `CC(C)=CCCC(C)=CCCC(C)=CCO` [trans,trans-FARNESOL ], the cytotoxicity call was “inactive”.

As for `C[C@@H]1CN([C@@H](C)CO)C(=O)c2cccc(NC(=O)C3CC3)c2O[C@@H]1CN(C)S(=O)(=O)c1cccs1`, the cytotoxicity call was “inactive”.

For `Cn1c(=O)c2c(nc(N3CCNCC3)n2CC(=O)c2ccc(Cl)cc2)n(C)c1=O`, the cytotoxicity call was “inactive”.

Regarding `Cc1ccc(S(=O)(=O)N(C)C[C@@H]2OCCCC[C@@H](C)Oc3ccc(NC(=O)Nc4ccccc4)cc3C(=O)N([C@H](C)CO)C[C@H]2C)cc1`, the cytotoxicity call was “inactive”.

For the molecule `NC(=O)NC(=O)C[C@H]1Nc2ccccc2NC1=O`, the cytotoxicity call is “inactive”.

As for `O=C(C=Cc1ccc(O)cc1)c1ccc(O)cc1O`, the cytotoxicity call was “inactive”.

As to `COc1ccc(S(=O)(=O)Nc2ccc3c(c2)CC(=O)N([C@@H](C)CO)C[C@H](C)[C@@H](CN(C)Cc2ccc(-c4ccccc4)cc2)O3)cc1`, the cytotoxicity call was “inactive”.

Turning to `C[C@@H]1CCCCO[C@H](CN(C)Cc2ccc3c(c2)OCO3)[C@H](C)CN([C@@H](C)CO)C(=O)c2cc(NS(=O)(=O)c3ccc(Cl)cc3)ccc2O1`, the cytotoxicity call is “active”.

Consider `C[C@@H]1CN([C@H](C)CO)C(=O)Cc2cc(NS(=O)(=O)c3ccccc3)ccc2O[C@@H]1CN(C)S(C)(=O)=O`, for which the cytotoxicity call was “inactive”.

`C[C@@H]1CN([C@@H](C)CO)C(=O)Cc2cc(NC(=O)Nc3ccc(F)cc3)ccc2O[C@@H]1CN(C)Cc1ccc(Cl)c(Cl)c1`: the cytotoxicity call is “active”.

For `C[C@@H]1CN([C@@H](C)CO)C(=O)c2cc(/C=C/c3ccccc3)cnc2O[C@H]1CN(C)C(=O)Nc1ccc(C(F)(F)F)cc1`, the cytotoxicity call was “inactive”.

Consider `C[C@H]1CN([C@@H](C)CO)C(=O)Cc2cc(NC(=O)Cn3cnnn3)ccc2O[C@H]1CN(C)Cc1ccc(C(=O)O)cc1`, for which the cytotoxicity call was “inactive”.

As to `C[C@H]1CCCCO[C@H](CN(C)S(=O)(=O)c2ccc(Cl)cc2)[C@@H](C)CN([C@@H](C)CO)C(=O)c2cc(NC(=O)c3ccncc3)ccc2O1`, the cytotoxicity call is “inactive”.

`C[C@@H]1CCCCO[C@@H](CN(C)Cc2ccc3c(c2)OCO3)[C@@H](C)CN([C@H](C)CO)C(=O)c2cc(NS(=O)(=O)c3ccc(Cl)cc3)ccc2O1`: the cytotoxicity call was “active”.

As for `C[C@@H]1CN([C@H](C)CO)S(=O)(=O)c2ccc(C#Cc3ccccc3F)cc2O[C@@H]1CN(C)CC1CC1`, the cytotoxicity call is “inactive”.

With `C[C@@H]1CCCCO[C@@H](CN(C)Cc2ccc(Cl)c(Cl)c2)[C@@H](C)CN([C@H](C)CO)C(=O)c2cc(NC(=O)Cc3ccccc3)ccc2O1`, the cytotoxicity call was “active”.

In the case of `O=C(C[C@H]1C[C@H]2c3cc(NS(=O)(=O)c4ccc(F)cc4)ccc3O[C@H]2[C@@H](CO)O1)NCc1ccc(Oc2ccccc2)cc1`, the cytotoxicity call is “inactive”.

Turning to `C[C@@H]1CN([C@@H](C)CO)C(=O)Cc2cc(NC(=O)Nc3cccc4ccccc34)ccc2O[C@H]1CN(C)C(=O)Nc1ccc2c(c1)OCO2`, the cytotoxicity call was “inactive”.

For the molecule `Cc1ccc(S(=O)(=O)Nc2ccc3c(c2)C(=O)N([C@@H](C)CO)C[C@@H](C)[C@H](CN(C)C(=O)c2ccccc2)OCCCC[C@H](C)O3)cc1`, the cytotoxicity call is “inactive”.

Regarding `COc1ccc(S(=O)(=O)Nc2ccc3c(c2)CC(=O)N([C@@H](C)CO)C[C@H](C)[C@H](CN(C)Cc2ccc(Cl)c(Cl)c2)O3)cc1`, the cytotoxicity call is “active”.

As for `C[C@H]1CN([C@@H](C)CO)C(=O)c2cccc(NS(C)(=O)=O)c2O[C@@H]1CN(C)Cc1ccc(C(=O)O)cc1`, the cytotoxicity call was “inactive”.

For the molecule `C[C@@H]1CN([C@@H](C)CO)C(=O)Cc2cc(NC(=O)Nc3ccc4c(c3)OCO4)ccc2O[C@@H]1CN(C)Cc1ccc(-c2ccccc2)cc1`, the cytotoxicity call is “inactive”.

With `Cc1cc(C)nc(C#N)n1`, the cytotoxicity call is “inactive”.

Consider `C[C@@H]1CN([C@H](C)CO)C(=O)Cc2cc(NC(=O)Nc3ccccc3)ccc2O[C@@H]1CN(C)Cc1ccc(C(F)(F)F)cc1`, for which the cytotoxicity call was “active”.

Consider `CS(=O)(=O)N1CC[C@@H]2OCCN(C(=O)c3cccnc3)[C@@H]2C1`, for which the cytotoxicity call was “inactive”.

For `C[C@@H]1CCCCO[C@H](CN(C)C(=O)Nc2ccc(C(F)(F)F)cc2)[C@H](C)CN([C@H](C)CO)C(=O)c2cc(NC(=O)CCC(F)(F)F)ccc2O1`, the cytotoxicity call is “inactive”.

On to `COc1ccc(S(=O)(=O)N(C)C[C@H]2Oc3c(NS(=O)(=O)c4ccc(C)cc4)cccc3C(=O)N([C@@H](C)CO)C[C@@H]2C)cc1`, for which the cytotoxicity call was “inactive”.

`O=C(C[C@@H]1CC[C@@H]2[C@H](COC[C@H](O)CN2S(=O)(=O)c2ccc(Cl)cc2)O1)N1CCc2ccccc2C1`: the cytotoxicity call was “inactive”.

Take `C[C@@H]1CN([C@H](C)CO)C(=O)Cc2cc(NC(=O)Nc3ccc4c(c3)OCO4)ccc2O[C@@H]1CN(C)Cc1ccc(Oc2ccccc2)cc1`: the cytotoxicity call is “active”.

Take `C[C@H](CO)N1C[C@H](C)[C@H](CN(C)C(=O)Cc2ccccn2)Oc2cc(-c3ccc(C(=O)N(C)C)cc3)ccc2S1(=O)=O`: the cytotoxicity call was “inactive”.

As to `COc1ccc2c3c([nH]c2c1)[C@H](CO)N(C[C@]13CCN(CC1)CC1CCCCC1)C(=O)Nc1cccc(c1)F`, the cytotoxicity call was “active”.

In the case of `CO[C@@H]1CN(C)C(=O)c2cc(NS(=O)(=O)CC(F)(F)F)ccc2OC[C@H](C)N(Cc2cccnc2)C[C@@H]1C`, the cytotoxicity call was “inactive”.

In the case of `COc1ccccc1NC(=O)N(C)C[C@@H]1OCc2ccccc2-c2c(n(C)c3ccccc23)C(=O)N([C@H](C)CO)C[C@H]1C`, the cytotoxicity call is “inactive”.

Regarding `C[C@H](CO)N1C[C@H](C)[C@H](CN(C)Cc2ccc(Cl)c(Cl)c2)Oc2ccc(NS(=O)(=O)c3cccs3)cc2C1=O`, the cytotoxicity call was “inactive”.

As to `COc1ccc(S(=O)(=O)N(C)C[C@@H]2Oc3c(NS(=O)(=O)c4cn(C)cn4)cccc3C(=O)N([C@H](C)CO)C[C@H]2C)cc1`, the cytotoxicity call is “inactive”.

On to `Cc1ccc(S(=O)(=O)N(C)C[C@@H]2OCCCC[C@@H](C)Oc3ccc(NC(=O)Nc4c(C)noc4C)cc3C(=O)N([C@@H](C)CO)C[C@H]2C)cc1`, for which the cytotoxicity call was “inactive”.

Turning to `Nc1cccc(=O)[nH]1`, the cytotoxicity call was “inactive”.

On to `CN1CCN(C2=Nc3cc(Cl)ccc3Nc3ccccc32)CC1`, for which the cytotoxicity call was “inactive”.

On to `CCCCCCCCc1ccc(-c2ccc(C(=O)O)cc2)cc1`, for which the cytotoxicity call is “inactive”.

For the molecule `C[C@H](CO)N1C[C@H](C)[C@H](CN(C)C(=O)NC2CCCCC2)Oc2ccc(NC(=O)Nc3ccc(C(F)(F)F)cc3)cc2CC1=O`, the cytotoxicity call was “inactive”.

Regarding `[Fe+3].CC/1=C(CCC(=O)O)/C/2=C/c3[nH]c(c(c3CCC(=O)O)C)/C=C/3\N=C(/C=C/4\N=C(\C=C1/N2)C(=C4C)C=C)C(=C3C)C=C`, the cytotoxicity call was “active”.

On to `C[C@H]1CCCCO[C@@H](CN(C)C(=O)Nc2ccccc2)[C@@H](C)CN([C@@H](C)CO)C(=O)c2cc(NC(=O)Nc3ccccc3)ccc2O1`, for which the cytotoxicity call was “inactive”.

As for `C[C@H](CO)N1C[C@H](C)[C@@H](CN(C)S(=O)(=O)c2cccc(F)c2)Oc2ncc(Br)cc2C1=O`, the cytotoxicity call was “inactive”.

For the molecule `CCCN(C)C[C@@H]1OCCCC[C@H](C)Oc2ccc(NC(=O)NC3CCCCC3)cc2C(=O)N([C@@H](C)CO)C[C@@H]1C`, the cytotoxicity call was “inactive”.

`C[C@@H]1CN([C@H](C)CO)C(=O)c2cc(NC(=O)c3ccccc3)ccc2O[C@@H](C)CCCCO[C@H]1CN(C)Cc1ccc(C(F)(F)F)cc1`: the cytotoxicity call was “inactive”.

With `Cc1ccc(S(=O)(=O)Nc2ccc3c(c2)C(=O)N([C@H](C)CO)C[C@@H](C)[C@@H](CN(C)CC2CCCCC2)OCCCC[C@H](C)O3)cc1`, the cytotoxicity call was “active”.

As to `Cc1noc(C)c1S(=O)(=O)N(C)C[C@@H]1OCCCC[C@@H](C)Oc2ccc(NC(=O)Nc3ccccc3)cc2C(=O)N([C@H](C)CO)C[C@@H]1C`, the cytotoxicity call was “inactive”.

Regarding `C[C@@H]1CN([C@H](C)CO)C(=O)c2cc(NC(=O)CCN3CCOCC3)ccc2O[C@@H]1CN(C)C(=O)Nc1ccc2c(c1)OCO2`, the cytotoxicity call is “inactive”.

Take `C[C@@H]1CN([C@@H](C)CO)C(=O)c2cc(NC(=O)c3ccncc3)ccc2O[C@@H](C)CCCCO[C@H]1CN(C)Cc1ccc(C(F)(F)F)cc1`: the cytotoxicity call was “inactive”.

In the case of `C[C@H](CO)N1C[C@H](C)[C@H](CN(C)C(=O)Nc2ccccc2)OCCCC[C@H](C)Oc2ccc(NC(=O)Nc3ccc(C(F)(F)F)cc3)cc2C1=O`, the cytotoxicity call is “inactive”.

With `COc1ccc(NC(=O)Nc2ccc3c(c2)C(=O)N([C@@H](C)CO)C[C@H](C)[C@H](CN(C)S(=O)(=O)c2ccc(OC)cc2)OCCCC[C@@H](C)O3)cc1`, the cytotoxicity call was “inactive”.

With `C[C@H](CO)N1C[C@H](C)[C@H](CN(C)Cc2ccncc2)Oc2c(NC(=O)c3cnccn3)cccc2C1=O`, the cytotoxicity call is “inactive”.

On to `CC1=NCCC2c3ccc(O)cc3NC12` (stereo unspecified), for which the cytotoxicity call was “active”.

Turning to `CO[C@@H]1CN(C)C(=O)c2cc(NC(=O)C3CC3)ccc2OC[C@H](C)N(C(=O)Cc2ccccn2)C[C@H]1C`, the cytotoxicity call is “inactive”.

As for `C[C@@H]1CN([C@@H](C)CO)C(=O)c2cc(NC(=O)CCCN(C)C)ccc2O[C@H]1CN(C)Cc1ccncc1`, the cytotoxicity call is “inactive”.

Take `COc1ccc(NC(=O)Nc2ccc3c(c2)C(=O)N([C@@H](C)CO)C[C@@H](C)[C@@H](CN(C)Cc2ccc(Cl)c(Cl)c2)OCCCC[C@@H](C)O3)cc1`: the cytotoxicity call was “active”.

As to `C[C@@H]1CN([C@H](C)CO)C(=O)Cc2cc(NC(=O)c3ccncc3)ccc2O[C@@H]1CN(C)C(=O)NC1CCCCC1`, the cytotoxicity call is “inactive”.

As for `C=CCOC(=O)[C@H]1[C@@H]2C(=O)O[C@@H](c3ccccc3)[C@@H](c3ccccc3)N2[C@@H](c2ccc(OCCOC(=O)[C@@H]3C[C@@H]4C(=O)NCC(=O)N4[C@@H]3c3cccc(OCCO)c3)cc2)[C@]12C(=O)Nc1ccc(I)cc12`, the cytotoxicity call is “inactive”.

For the molecule `CNc1nc(SCC(N)=O)nc(N2CCOCC2)n1`, the cytotoxicity call is “active”.

On to `NCc1ccno1`, for which the cytotoxicity call is “inactive”.

`CCCN(C)C[C@H]1OCCCC[C@@H](C)Oc2ccc(NC(=O)Cc3ccccc3)cc2C(=O)N([C@H](C)CO)C[C@H]1C`: the cytotoxicity call is “inactive”.

`C[C@H]1CN([C@@H](C)CO)C(=O)c2cc(NC(=O)CCN3CCOCC3)ccc2O[C@@H]1CN(C)CC1CCCCC1`: the cytotoxicity call is “inactive”.

Turning to `CC(C)NC(=O)Nc1ccc2c(c1)CC(=O)N([C@@H](C)CO)C[C@H](C)[C@H](CN(C)S(=O)(=O)c1cccs1)O2`, the cytotoxicity call was “inactive”.

Take `CC(C)NC(=O)Nc1ccc2c(c1)C(=O)N([C@H](C)CO)C[C@H](C)[C@H](CN(C)C(=O)Nc1cccc3ccccc13)OCCCC[C@H](C)O2`: the cytotoxicity call was “active”.

For `NCc1ccc(-c2ccc(Br)cc2)cc1`, the cytotoxicity call was “inactive”.

The values above are taken from the antibiotic and cytotoxicity screens of Wong et al. (2023).
